Compounds without any hit were thinned out: in the full panel of roughly 83,000, 20% have a hit.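 Negative percent growth values reflect cell death: -40 means 40% of the cells present at the start died, and -100 means all died.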 A number with no mark means an inactive call. Calls of active or inactive are those of the source. How the source made its calls: active means growth percent below 10; inactive means the rest.
How the values were obtained:
Assay in all cases: NCI-60 one-dose screen, 48 h (100 = growth as untreated, 0 = no growth, -100 = all killed)
Conditions in all cases: 10 µM
[1] = tested on: NCI-H23 lung
[2] = tested on: NCI-H226 lung
[3] = tested on: NCI-H460 lung
[4] = tested on: NCI-H522 lung
[5] = tested on: A549/ATCC NSCLC
[6] = tested on: 786-0 renal
[7] = tested on: COLO 205 colon
[8] = tested on: DU-145 prostate
[9] = tested on: K-562 leukemia
[10] = tested on: MALME-3M melanoma
[11] = tested on: MDA-MB-231 breast
[12] = tested on: RXF 393 renal
[13] = tested on: SF-268 CNS
[14] = tested on: SF-295 CNS
[15] = tested on: SF-539 CNS
[16] = tested on: M14 melanoma
[17] = tested on: UACC-257 melanoma

| SMILES | growth [1] [%] | growth [2] [%] | growth [3] | growth [4] [%] | growth [5] [%] | growth [6] | growth [7] | growth [8] [%] | growth [9] [%] | growth [10] [%] | growth [11] [%] | growth [12] [%] | growth [13] [%] | growth [14] | growth [15] | growth [16] | growth [17] |
| --- | --- | --- | --- | --- | --- | --- | --- | --- | --- | --- | --- | --- | --- | --- | --- | --- | --- |
| O=C1c2ccccc2-c2c1c1cccnc1c(=O)n2C[C@H](O)CO | 56.6 | 78.8 | 14.6% | 44.4 | 31.9 | 55.2% | 53.9% | 80.9 | 76.6 | 66.8 | 75.7 | 91 | 75.3 | 50.3% | 52% | 75.4% |  |
| c1cnc2[nH]cc(-c3nc(-c4ccsc4)cs3)c2c1 | 80.2 | 74.4 | 109% | 79.4 | 84.7 | 107% | 117% | 98.8 | 109 | 121 | 85.6 | 98.3 | 79.9 | 101% | 93.7% | 104% |  |
| O=c1[nH]c(=O)n(C2C[C@H](O)[C@@H](CO)O2)cc1C(F)(F)F (some centres not stated) | 98.1 | 107 | 113% |  | 102 | 101% |  | 123 |  | 107 | 107 | 116 | 114 | 92.5% | 112% | 108% | 107% |
| COCCn1cc(-c2nc(-c3cccnc3)cs2)c2cc(F)ccc21 | 94 | 91.5 | 92.7% |  | 90.1 | 90.8% | 104% | 90.4 | 95.2 | 99.8 | 92.3 | 99.5 | 90.7 | 95.6% | 80.9% | 96.2% |  |
| Fc1ccc2[nH]cc(-c3nc(-c4ccsc4)cs3)c2c1 | 83.6 | 78.5 |  |  | 80 | 109% | 101% | 108 | 106 | 93 | 79.5 | 100 | 99.8 | 89.8% | 94% | 93.7% |  |
| CN(C)CCCN1c2ccccc2CCc2ccc(Cl)cc21 | 71.2 | 85.7 | 79.4% |  | 72.4 | 71.3% | -11.9% (active) | 87.1 |  | 36.7 | 15.8 | 28.3 | 59.4 | 75.6% | 83.5% | 7.07% (active) | -11.9% (active) |
| CN1CCc2c(sc3nc4n(-c5ccc(Cl)cc5)cnn4c(=O)c23)C1 | 91.8 | 92.2 | 124% | 94.1 | 88.2 | 96.4% | 97.7% | 110 | 106 | 97 | 98.7 | 122 | 95.6 | 102% | 106% | 96.8% |  |
| O=C(CNc1nnc(-c2cccnc2SCc2ccccc2)s1)Nc1nc(Cl)cc(Cl)n1 | 112 | 107 | 123% | 102 | 120 |  |  | 100 | 109 | 98.8 | 104 | 124 | 91.5 | 103% | 110% | 106% | 157% |
| c1cncc(-c2csc(-c3c[nH]c4ccccc34)n2)c1 | 84.4 | 84.1 |  | 73.5 | 78.8 | 103% | 94.9% | 103 | 97.7 | 78.8 | 73.5 | 111 | 92.5 | 92.6% | 84.9% | 85.8% |  |
| COc1ccc(C(=O)CSc2nc(-c3cc(OC)ccc3OC)cc(-c3ccc(OC)cc3)c2C#N)cc1 | 91.6 | 88.4 | 127% | 81.6 | 78.6 | 94.4% | 98.8% | 108 | 102 | 110 | 102 | 107 | 90 | 100% | 86.5% | 93.9% |  |
| COc1cc2c3c(n([C@@H]4CCOC4)c(=O)c2cc1OC)-c1cc2c(cc1C3=O)OCO2 | 22.8 | 24.2 | 4.11% (active) | 17.5 | 30.4 | 7.24% (active) |  | 24.2 | 55 | 75.6 | 91 | 52.4 | 35 | 1.17% (active) | -3.51% (active) | 16.5% |  |
